# Laboratory results published in PubChem BioAssay (NCI).
# “And” between values parts separate entries of the source, which are not always exact repeats. Identical values can stand only once. Compounds without any hit were thinned out: in the full panel of roughly 83,000, 20% have a hit.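 Method: cells in 96-well plates; compound added at one concentration; 48 h incubation; percent growth measured; values under 10 scored active.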 The source made the active and inactive calls.
# Tested on: MDA-MB-468 breast
# Experiment: NCI-60 one-dose screen, 48 h (100 = growth as untreated, 0 = no growth, -100 = all killed)
# Settings: 10 µM unless noted
row,SMILES,growth
1,CC(C)NC(=O)c1cc(-c2ccc(NC(=O)Nc3ccc(F)c(C(F)(F)F)c3)cc2)nc2cccnc12,81.4% (inactive)
2,N#Cc1nn(-c2cc(=O)[nH]c3ccc(Cl)cc23)c(N)c1C#N,110% (inactive)
3,O=C(Nc1cccc(C(=O)N2CCc3ccc(Cl)cc32)c1)c1ccco1,-0.651% (active)
4,COc1ccccc1C(=O)Nc1cccc2c1C(=O)C(=O)C=C2,103% (inactive)
5,c1coc(-c2c3ccc(=[N+]4CCCCC4)cc-3oc3cc(N4CCCCC4)ccc23)c1,-88.6% (active)
6,Cc1nc(Nc2ccc(NC(=S)Nc3ccccc3)cc2)c2ccccc2n1,109% (inactive)
7,CN1CCN(Cc2ccc3c(NNC(=O)c4ccccc4)nc4cc(F)ccc4n23)CC1,-12.5% (active)
8,Nc1nc2c(c3cnccc13)C(c1ccc(Cl)c(Cl)c1)Cc1cnccc1-2 (stereo not given),-42.2% (active)
9,COc1ccc(NC(=O)c2ccc(Nc3ncnc4[nH]c(C)c(C)c34)cc2)cc1,119% (inactive)
10,Clc1ccc(C(SCc2ccccc2)SCc2ccccc2)cc1,77.7% (inactive)
11,CCOC(=O)c1[nH]c(C)c(C(C)=O)c1C,87.2% (inactive)
12,Cc1nc2ncccc2nc1Nc1ccc(S(=O)(=O)Nc2cncs2)cc1,97.7% (inactive)
13,CCN(CC)CCNc1ccc([N+](=O)[O-])c2sc3cc(Cl)ccc3c(=O)c12,92.6% (inactive)
14,COc1cc(OC)cc(-c2ccc(-c3ccc(C(=N)N)cn3)o2)c1,-69.9% (active)
15,COc1cc(OC)c(/C=C/C(=O)c2c(O)cc(OC)c(C3CCN(C)CC3)c2OC)c(OC)c1,-91.1% (active)
16,C[n+]1c2ccccc2nc2ccccc21,9.7% (active)
17,Oc1ccccc1/C=N/N=C/c1c(O)ccc2ccccc12,83.4% (inactive)
18,O=C(/C=C/c1sc(Cl)nc1Cl)c1ccccc1,55.3% (inactive)
19,c1ccc2c(-c3nc(-c4c[nH]c5ncccc45)cs3)c[nH]c2c1,108% (inactive)
20,COc1ccc(-n2nc(C)c3c(Nc4ccc(NC(=O)Nc5c(Cl)cccc5Cl)cc4)ncnc32)cc1,27.9% (inactive)

row,SMILES,growth
1,COc1ccc(-c2nc(-c3ccccc3OCc3ccccc3OC)nc(C)c2C(C)=O)cc1,72% (inactive)
2,O=S(=O)(Nc1ccccc1)C1CCCCC1,110% (inactive) and 107% (inactive)
3,c1ccc(-c2nc(N3CCOCC3)c3c4c(sc3n2)CCCCC4)nc1,65.7% (inactive)
4,COc1ccc(/C=c2\sc3n(c2=O)NC2C(N=3)N(C)C(=O)N2C)cc1 (stereo not given),99% (inactive)
5,CNC(=O)c1cc(N2CCc3cc(NC(=O)Nc4ccc(N5CCOCC5)c(C(F)(F)F)c4)ccc32)ccn1,49.6% (inactive)
6,COc1cccc(Nc2ncnn3ccc(CN4CC[C@@H](N)[C@H](O)C4)c23)c1,-42.4% (active)
7,c1ccc(Cn2cc3c(c2-c2ccccc2)CCc2cnoc2-3)cc1,66.5% (inactive)
8,C=C(C)[C@@H]1CC[C@]2(C=O)CC[C@]3(C)[C@H](CC[C@@H]4[C@@]5(C)C/C(=C/c6cccnc6)C(=O)C(C)(C)[C@@H]5CC[C@]43C)[C@@H]12,80.4% (inactive)
9,O=C(N/N=C\c1cc(Cl)ccc1O)N/N=C/c1cc(Cl)ccc1O,61.5% (inactive)
10,O=C1/C(=C/c2ccccc2)COc2ccc(O)cc21,87.8% (inactive)
11,c1ccc(Cc2cccc[n+]2C(c2ccccc2)c2ccccc2)cc1,-6.43% (active)
12,C#C[C@]1(O)CC[C@H]2[C@@H]3CC=C4c5sc(Nc6ccc(Cl)cn6)nc5CC[C@]4(C)[C@H]3CC[C@@]21C,68.4% (inactive)
13,COc1ccc(Oc2ccccc2NC(=O)CNC(=O)c2cccc3ccccc23)cc1,23.7% [5 µM] (inactive)
14,CCNCCCn1c2c(c3ccc(Cl)cc3c1=O)C(=O)c1cc(OC)cnc1-2,5.92% (active)
15,Clc1ccc2c(N/N=C/c3c[nH]c4ccccc34)ccnc2c1,-75.9% (active)
16,O=C1CCC(N2C(=O)c3cccc(NCCCCCCOc4ccc(Nc5nccc(Nc6ccccc6)n5)cc4)c3C2=O)C(=O)N1 (stereo not given),49.3% (inactive)
17,COc1ccc(-c2cc(/C=C/C(=O)c3ccc(N)cc3)[nH]n2)cc1OC,-1.28% (active)
18,COc1ccc(/C=C2\CN(C(=O)CCN3CCC(=NO)CC3)C/C(=C\c3ccc(OC)cc3)C2=O)cc1,-27.5% (active)
19,Oc1[nH]c2ccc(Cl)cc2c1N=Nc1nc(N=Nc2c(O)[nH]c3ccc(Cl)cc23)nc(N2CCCCC2)n1,18.1% (inactive)
20,O=C(CN1C(=O)S/C(=C\C(Cl)=C\c2ccccc2)C1=O)NCCc1ccc(O)cc1,17.3% (inactive)
